Measured values reported in PubChem BioAssay AID1159580 (chemical genetic matrix, 2015).
Screen size: about 5,500 compounds; about 2,000 (36%) were called active. About 18% were inconclusive and are not listed. Rule as the data show it: active = normalized growth mostly below about 0.91 (no sharp cut-off); inconclusive = no clear call, values can overlap the other calls; inactive = mostly above about 0.92. The list shows a part of the results.

Assay: chemical genetic growth profiling, strain panel (AID 1159580);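 also: tested at 20 µM; growth read once vehicle control cultures reached saturation at 30 °C; 1 = growth at the plate median or of vehicle wells; lower values mean less growth of the strain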
Settings: S. cerevisiae deletion strains, growth OD

Measured: normalized growth

O=C(OC1Cc2c(O)cc(O)cc2OC1c1cc(=O)c(O)c2c(O)c(O)cc(C3Oc4cc(O)cc(O)c4CC3O)c2c1)c1cc(O)c(O)c(O)c1 (configuration not stated)
inactive: locus YJL187C, strain SWE1, active compounds read low 0.95 | locus YKL009W, strain mrt4, active compounds read low 1.02 | locus YKL068W, active compounds read low 0.996 | locus YKL085W, strain MDH1 (second series), active compounds read low 0.994 | locus YKL085W, strain MDH1, active compounds read low 0.994 | locus YKL160W, strain elf1, active compounds read low 0.969 | locus YKR026C, strain gcn3, active compounds read low 0.967 | locus YKR091W, strain srl3, active compounds read low 1 | locus YLL001W, strain dnm1, active compounds read low 0.967 | locus YLL026W, active compounds read low 0.978 | locus YLL041C, strain sdh2, active compounds read low 0.989 | locus YLR027C, strain aat2, active compounds read low 0.955 | locus YLR102C, strain apc9, active compounds read low 0.973 | locus YLR221C, strain rsa3, active compounds read low 0.925 | locus YLR258W, strain gsy2, active compounds read low 0.946 | locus YLR320W, strain mms22, active compounds read low 0.927 | locus YLR342W, strain FKS1, active compounds read low 0.929 | locus YLR370C, strain arc18, active compounds read low 0.916 | locus YLR384C, strain iki3, active compounds read low 0.971 | locus YML120C, strain ndi1, active compounds read low 0.952 | locus YML124C, strain tub3, active compounds read low 0.958 | locus YMR078C, strain ctf18, active compounds read low 0.973 | locus YMR125W, strain sto1, active compounds read low 1.03 | locus YMR129W, active compounds read low 1 | locus YMR205C, strain PFK2, active compounds read low 0.901 | locus YNL071W, strain lat1, active compounds read low 1 | locus YNL248C, strain rpa49, active compounds read low 0.986 | locus YNL250W, strain rad50, active compounds read low 0.99 | locus YNL271C, strain bni1, active compounds read low 0.963 | locus YNL298W, strain CLA4, active compounds read low 1 | locus YNL307C, strain MCK1, active compounds read low 0.93 | locus YNL322C, strain KRE1 (second series), active compounds read low 1.02 | locus YNR049C, strain mso1, active compounds read low 0.997 | locus YOL012C, strain htz1 0.293 | locus YOR001W, strain rrp6, active compounds read low 0.962 | locus YOR070C, strain gyp1, active compounds read low 0.938 | locus YOR080W, strain dia2, active compounds read low 0.966 | locus YOR083W, strain WHI5, active compounds read low 0.937 | locus YOR265W, strain rbl2, active compounds read low 0.969 | locus YOR316C, strain cot1, active compounds read low 0.958 | locus YPL078C, strain atp4, active compounds read low 0.957 | locus YPL106C, strain sse1, active compounds read low 0.872 | locus YPL240C, strain hsp82, active compounds read low 0.97 | locus YPR119W, strain clb2, active compounds read low 0.988 | locus YPR141C, strain kar3, active compounds read low 0.993 | locus YPR163C, strain tif3, active compounds read low 0.969
active: locus YJL187C, strain SWE1 (second series), active compounds read low 0.0967 | locus YJR043C, strain POL32, active compounds read low 0.203 | locus YJR075W, strain HOC1, active compounds read low 0.58 | locus YKL190W, strain CNB1, active compounds read low 0.126 | locus YKR001C, strain vps1, active compounds read low 0.688 | locus YLR039C, strain RIC1, active compounds read low 0.17 | locus YLR058C, strain SHM2, active compounds read low 0.183 | locus YLR262C, strain YPT6 (second series), active compounds read low 0.811 | locus YLR262C, strain YPT6, active compounds read low 0.342 | locus YLR268W, strain sec22, active compounds read low 0.609 | locus YLR330W, strain CHS5, active compounds read low 0.708 | locus YLR342W, strain FKS1 (second series), active compounds read low 0.263 | locus YLR357W, strain rsc2, active compounds read low 0.744 | locus YLR371W, strain rom2, active compounds read low 0.711 | locus YLR418C, strain cdc73, active compounds read low 0.356 | locus YML016C, strain PPZ1, active compounds read low 0.0879 | locus YML032C, strain rad52, active compounds read low 0.879 | locus YMR058W, strain fet3, active compounds read low 0.252 | locus YMR223W, strain ubp8, active compounds read low 0.761 | locus YMR231W, strain pep5, active compounds read low 0.866 | locus YMR307W, strain GAS1, active compounds read low 0.339 | locus YNL067W, strain RPL9B, active compounds read low 0.486 | locus YNL128W, strain TEP1, active compounds read low 0.145 | locus YNL153C, strain GIM3, active compounds read low 0.417 | locus YNL209W, strain ssb2, active compounds read low 0.749 | locus YNL233W, strain BNI4, active compounds read low 0.621 | locus YNR052C, strain pop2, active compounds read low 0.648 | locus YOL006C, strain TOP1, active compounds read low 0.139 | locus YOL147C, strain pex11, active compounds read low 0.865 | locus YOR061W, strain CKA2, active compounds read low 0.383 | locus YOR069W, strain VPS5, active compounds read low 0.485 | locus YOR106W, strain vam3, active compounds read low 0.657 | locus YOR136W, strain idh2, active compounds read low 0.906 | locus YOR144C, strain elg1, active compounds read low 0.915 | locus YOR184W, strain ser1, active compounds read low 0.578 | locus YOR270C, strain vph1, active compounds read low 0.638 | locus YOR290C, strain snf2, active compounds read low 0.827 | locus YPL051W, strain arl3, active compounds read low 0.827 | locus YPL241C, strain CIN2, active compounds read low 0.636 | locus YPR167C, strain met16, active compounds read low 0.878 | strain wtn01, active compounds read low 0.667
